Sampled rows, rich in hits. Any-hit rate of the full collection: about 3.5%.
TEAD-YAP inh: TEAD-YAP interaction inhibition; AID 1259422; 1.4% of 640,000 active; HEK-TIYL cells, TEAD-Gal4/YAP UAS-luciferase luminescence; inhibition, % at 9.12 µM; in the data active = inhibition above about 32%;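 also: 0% = median of test compound wells and 100% = reference inhibitor wells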
MITF inh: inhibitors of human MITF; inhibition, % at 2.6 µM; AID 1259374; 0.91% of 650,000 active; O75030; AlphaScreen MITF homodimerization, bead proximity signal; in the data active = inhibition above about 50%;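 also: 0% = vehicle wells with protein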
GPR151 activ: activates the human receptor GPR151; Q8TDV0; PathHunter beta-arrestin GPR151 cells, luminescence; activation, % at 11.2 µM; 1% of 650,000 active; AID 1508602; in the data active = activation above about 4.9%;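 also: 0% = median of compound wells and 100% = cells with positive control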
Target sequence (Q8TDV0 whole entry, looked up): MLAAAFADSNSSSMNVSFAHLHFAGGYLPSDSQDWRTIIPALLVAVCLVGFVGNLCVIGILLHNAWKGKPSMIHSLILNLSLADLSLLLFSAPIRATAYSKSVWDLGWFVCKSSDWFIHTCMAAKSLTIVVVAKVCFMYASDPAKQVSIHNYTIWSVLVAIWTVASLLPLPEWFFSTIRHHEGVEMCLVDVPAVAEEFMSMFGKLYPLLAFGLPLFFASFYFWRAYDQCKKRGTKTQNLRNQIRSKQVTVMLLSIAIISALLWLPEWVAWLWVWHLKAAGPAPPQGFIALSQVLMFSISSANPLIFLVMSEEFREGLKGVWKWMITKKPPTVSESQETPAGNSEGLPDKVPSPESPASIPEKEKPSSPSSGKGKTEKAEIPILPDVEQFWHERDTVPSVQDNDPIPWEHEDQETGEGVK
FBW7 act: activators of human E3 ligase FBW7. 0.13% of 650,000 active. Q969H0. AlphaScreen FBW7–phospho-cyclin E peptide binding, activator screen. normalized activity (activation), % at 26.1 µM. AID 1259310; in the data active = normalized activity above about 1.9%;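 also: purified mutant Fbw7 with reduced substrate affinity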
GPR151 confirm: human GPR151 activation, confirmation screen. shares compounds with GPR151 activ. GPR151 PathHunter beta-arrestin cells, luminescence, 90 min; % of EA-reagent control over plate median. activation, % at 11.2 µM. 6,700 tested, under 10 active;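 active = mean percent activation across replicates above the confirmation screen cutoff of 4.91%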
GPR119 ag: counter-screen for GPR151 activators: effect on human GPR119; shares compounds with GPR151 activ; GPR119 PathHunter beta-arrestin cells, luminescence, 90 min; 0 = compound-well median, 100 = enzyme-acceptor control; activation, % at 11.2 µM; 0.3% of 6,700 active; AID 1508611;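 active = mean percent activation in the counterscreen above 29.09%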;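 also: counterscreen on off-target GPR119 to flag nonselective hits from the GPR151 activator screen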
Starred values were filed as active, the others as inactive; ! = a repeat was not active.

Screening Cc1ccccc1CN1CCN(C(=O)C(c2ccccc2)c2ccccc2)CC1 returned TEAD-YAP inh 2, MITF inh 38, GPR151 activ -1 and FBW7 act 0.
Screening O=C(Oc1ccccc1[N+](=O)[O-])c1ccccc1Cl returned TEAD-YAP inh -3, MITF inh 10, GPR151 activ 10*, FBW7 act 0, GPR151 confirm 0 and GPR119 ag -5.
Cn1c(Cn2nnc(-c3ccccc3)n2)nnc1SCC(=O)Nc1ccccc1Cl was read as TEAD-YAP inh -13, MITF inh -4, GPR151 activ 7.6*, FBW7 act 0, GPR151 confirm 1 and GPR119 ag 19.
CCN1C(=O)c2cccc3c(N4CCOCC4)ccc(c23)C1=O was read as TEAD-YAP inh -35, MITF inh -11, GPR151 activ 2 and FBW7 act 0.
Screening CC(=O)Cn1c(=O)c2c(nc3n(-c4ccccc4C)c(C)c(C)n23)n(C)c1=O returned TEAD-YAP inh 5, MITF inh 18, GPR151 activ 5.5*, FBW7 act 0, GPR151 confirm -1 and GPR119 ag -1.
Screening CCCCCC1CCC(c2ccc(-c3nc(-c4ccccc4Cl)no3)cc2)CC1 (stereo not drawn) returned TEAD-YAP inh 8, MITF inh 13, GPR151 activ 1 and FBW7 act 0.
Screening CCOC(=O)c1c(NC(=S)Nc2cccnc2)sc(C)c1C returned TEAD-YAP inh 7, MITF inh 7, GPR151 activ 5.3*, FBW7 act 0, GPR151 confirm 0 and GPR119 ag 1.
COC(=O)C1=C(C)NC(=O)CC1c1cccc(Oc2ccccc2)c1 (stereo not drawn) was read as TEAD-YAP inh 11, MITF inh 10, GPR151 activ 8.3*, FBW7 act 0, GPR151 confirm 1 and GPR119 ag -5.
For CCSc1nc2sccn2c(=O)c1C(=O)NCc1ncc(C(F)(F)F)cc1Cl the results were TEAD-YAP inh 11, MITF inh 20, GPR151 activ 0 and FBW7 act 0.
Cc1nccn1CCNC(=O)c1ccc(F)c(F)c1 was read as TEAD-YAP inh 8, MITF inh -5, GPR151 activ 9.9*, FBW7 act 0, GPR151 confirm 0 and GPR119 ag -9.
`Cc1ccc(-c2oc3ccccc3c(=O)c2OC(=O)CN2C(=O)c3ccccc3C2=O)cc1` gave TEAD-YAP inh -17, MITF inh 20, GPR151 activ 11*, FBW7 act 0, GPR151 confirm -1 and GPR119 ag -6.
For CCCOCCOC(=O)C1=C(C)NC2=C(C(=O)CCC2)C1c1ccc(F)c(F)c1 (stereo not drawn) the results were TEAD-YAP inh 17, MITF inh -3, GPR151 activ 0 and FBW7 act 1.
`COc1cccc(OC)c1NC(=O)CC(Cc1ccc(Cl)cc1)C(=O)O` (stereo not drawn) gave TEAD-YAP inh -6, MITF inh 10, GPR151 activ 5.0*, FBW7 act 0, GPR151 confirm 0 and GPR119 ag -5.
COCCCNC(=O)Nc1nnc(N(C)Cc2ccccc2)s1 was read as TEAD-YAP inh 1, MITF inh -2, GPR151 activ 1 and FBW7 act 0.
`CCOc1ccc(NC(=O)CSc2cn(Cc3cccc(F)c3)c3ccccc23)cc1` gave TEAD-YAP inh -5, MITF inh 11, GPR151 activ 18*, FBW7 act 0, GPR151 confirm 0 and GPR119 ag 4.
For COc1ccc(C(=O)N/N=C(\C)CC(=O)NCc2ccccc2)cc1OC the results were TEAD-YAP inh 26, MITF inh 8, GPR151 activ 1 and FBW7 act 0.
c1ccc(COC2CCCN(Cc3nc(-c4ccc5c(c4)OCO5)no3)C2)nc1 (stereo not drawn) was read as TEAD-YAP inh -14, MITF inh 4, GPR151 activ 16*, FBW7 act 0, GPR151 confirm 0 and GPR119 ag 3.
Screening CCn1nc(C(=O)Nc2cccc3c2C(=O)N(C)C3=O)cc1C returned TEAD-YAP inh 0, MITF inh 5, GPR151 activ 2 and FBW7 act 0.
For O=C(Nc1cc(F)ccc1F)C1CCCN(c2ncnc3c2nc2n3CCCCC2)C1 (stereo not drawn) the results were TEAD-YAP inh 9, MITF inh -11, GPR151 activ 8.0*, FBW7 act 0, GPR151 confirm -1 and GPR119 ag -2.
Screening CC(Sc1nnc(NC(=O)c2ccccc2)s1)c1nc2ccccc2c(=O)[nH]1 (stereo not drawn) returned TEAD-YAP inh -1, MITF inh 7, GPR151 activ 5.7*, FBW7 act 0, GPR151 confirm 0 and GPR119 ag 5.
c1ccc(CN2CCC(Nc3cc(-c4csc5ccccc45)ncn3)CC2)cc1 was read as TEAD-YAP inh 9, MITF inh 2, GPR151 activ 1 and FBW7 act 0.
For CC(C)C(=O)N(CC(=O)Nc1sc2c(c1C(N)=O)CCCC2)Cc1ccccc1 the results were TEAD-YAP inh 6, MITF inh -2, GPR151 activ 7.1*, FBW7 act 0, GPR151 confirm 0 and GPR119 ag 7.
`COc1ccc(C)cc1N(C)C(=O)CN1C(=O)C2C3C=CC(C3)C2C1=O` (stereo not drawn) gave TEAD-YAP inh -7, MITF inh 10, GPR151 activ 0 and FBW7 act 0.
Screening COc1cc(/C=C2/C(=O)NN(c3cccc(C)c3)C2=O)cc([N+](=O)[O-])c1O returned TEAD-YAP inh 3, MITF inh 3, GPR151 activ -1 and FBW7 act 0.
For COc1ccc(OC)c(CN2CCN(S(=O)(=O)c3ccccc3)CC2)c1 the results were TEAD-YAP inh -4, MITF inh 14, GPR151 activ -1 and FBW7 act 0.
Cc1ccccc1-c1nc(-c2ccc(Cl)cc2)no1 was read as TEAD-YAP inh -11, MITF inh 1, GPR151 activ 5.1*, FBW7 act 0, GPR151 confirm 0 and GPR119 ag -4.
Cc1cccc(N(Cc2c(F)cccc2Cl)S(C)(=O)=O)c1 was read as TEAD-YAP inh 6, MITF inh 5, GPR151 activ 6.9*, FBW7 act 1, GPR151 confirm -1 and GPR119 ag -14.
Screening CC(C)OC(=O)C1=C(N)OC2=C(C(=O)CCC2)C1c1cccc(C(F)(F)F)c1 (stereo not drawn) returned TEAD-YAP inh -10, MITF inh 2, GPR151 activ 1 and FBW7 act 0.
Screening O=C1OC(c2ccc(F)cc2)=N/C1=C\c1ccc(-c2ccc(I)cc2)o1 returned TEAD-YAP inh -1, MITF inh -1, GPR151 activ 6.0*, FBW7 act 0, GPR151 confirm 0 and GPR119 ag -1.
`O=C1OCCC1Sc1ncnc2sc(-c3ccccc3)cc12` (stereo not drawn) gave TEAD-YAP inh -3, MITF inh 18, GPR151 activ 0 and FBW7 act 0.

From PubChem
